Source: PMC5540273 (PLoS ONE, 2017)

Assays:
Settings in all cases: concentration: 1 μM, replicates: in singlicate; n = 1
HUNK = test system: HUNK
ICK = test system: ICK
IGF1R = test system: IGF1R
IKK-alpha = test system: T1, IKK-alpha
T1 construct: gene CHUK

IKK-beta = test system: T2, IKK-beta
T2 construct: gene IKBKB

IKK-epsilon = test system: T3, IKK-epsilon
T3 construct: gene IKBKE

INSRR = test system: INSRR
INSR = test system: INSR
IRAK1 = test system: IRAK1
IRAK3 = test system: IRAK3
IRAK4 = test system: IRAK4
ITK = test system: ITK
[1] = test system: JAK1(JH1domain-catalytic)
[2] = test system: JAK1(JH2domain-pseudokinase)
[3] = test system: JAK2(JH1domain-catalytic)
[4] = test system: JAK3(JH1domain-catalytic)
JNK1 = test system: T4, JNK1
T4 construct: gene MAPK8

JNK2 = test system: T5, JNK2
T5 construct: gene MAPK9

JNK3 = test system: T6, JNK3
T6 construct: gene MAPK10

KIT-autoinhibited = test system: KIT-autoinhibited
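Further: KINOMEscan kinase panel screen.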

Row | SMILES | %Inh (HUNK) [%] | %Inh (ICK) [%] | %Inh (IGF1R) [%] | %Inh (IKK-alpha) [%] | %Inh (IKK-beta) [%] | %Inh (IKK-epsilon) [%] | %Inh (INSRR) [%] | %Inh (INSR) [%] | %Inh (IRAK1) [%] | %Inh (IRAK3) [%] | %Inh (IRAK4) [%] | %Inh (ITK) [%] | %Inh [1] [%] | %Inh [2] [%] | %Inh [3] [%] | %Inh [4] [%] | %Inh (JNK1) [%] | %Inh (JNK2) [%] | %Inh (JNK3) [%] | %Inh (KIT-autoinhibited) [%]
1 | O=C(Nc1n[nH]c2nc(-c3nccs3)c(Br)cc12)C1CC1 [SB-742251] | 0 | 61 | 0 | 54 | 49 | 1 | 0 | 2 | 64 | 4 | 43 | 13 | 1 | 21 | 36 | 0 | 41 | 16 | 16 | 0
2 | CC(C)(C)c1ccc(C(=O)Nc2cn3cc(Cl)ccc3n2)cc1 | 43 | 0 | 0 | 0 | 100 | 0 | 0 | 0 | 0 | 23 | 0 | 0 | 0 | 7 | 1 | 0 | 0 | 0 | 0 | 42
3 | COc1ccc2nc(-c3cccc(C)n3)nc(Nc3ccncc3)c2c1 [GSK204919] | 9 | 0 | 0 | 0 | 22 | 3 | 0 | 0 | 4 | 0 | 0 | 13 | 0 | 80 | 10 | 0 | 0 | 60 | 36 | 0
4 | NC(=O)c1nnc2ccccc2c1N | 0 | 13 | 0 | 27 | 35 | 0 | 12 | 29 | 54 | 19 | 33 | 64 | 4 | 37 | 58 | 65 | 27 | 17 | 13 | 19
5 | Cc1ccc(NC(=O)Nc2cc(C(C)(C)C)nn2-c2ccccc2)cc1 [GSK1014915] | 0 | 23 | 8 | 22 | 20 | 1 | 0 | 13 | 23 | 100 | 23 | 12 | 0 | 0 | 13 | 0 | 45 | 39 | 10 | 0
6 | CN(C)CCN(C)C(=O)c1cc(-c2ccncc2)c(-c2ccc(Cl)c(O)c2)o1.Cl.Cl [SB-710397] | 38 | 10 | 7 | 44 | 35 | 34 | 0 | 0 | 56 | 0 | 43 | 13 | 18 | 0 | 49 | 0 | 27 | 29 | 35 | 0
7 | CS(=O)(=O)c1ccc(-c2nc3n(c2-c2ccncc2)CCC3)cc1 [SKF-105942] | 27 | 100 | 0 | 0 | 0 | 0 | 0 | 16 | 1 | 0 | 23 | 7 | 6 | 0 | 0 | 0 | 41 | 16 | 0 | 7
8 | Clc1cc(Cl)cc(Nc2ccnc(Nc3cc(Cl)cc(Cl)c3)n2)c1 [GSK175726] | 0 | 7 | 16 | 0 | 10 | 39 | 0 | 13 | 15 | 2 | 0 | 4 | 12 | 0 | 22 | 0 | 2 | 0 | 0 | 3
9 | CC1=C(C(=O)Nc2cc3cn[nH]c3cc2F)C(c2ccc(C(F)(F)F)cc2)CC(=O)N1 (centres unmarked) [GSK429286] | 20 | 13 | 0 | 0 | 56 | 5 | 0 | 0 | 31 | 5 | 17 | 13 | 40 | 0 | 62 | 29 | 21 | 25 | 15 | 0
10 | COc1ccccc1CNC(=O)c1cc(C(=O)c2ccccc2C)c[nH]1 [GSK364507] | 16 | 11 | 7 | 9 | 13 | 20 | 0 | 8 | 33 | 0 | 23 | 16 | 19 | 0 | 0 | 0 | 45 | 9 | 16 | 0
